Laboratory results reported in the supplement of paper PMC5662767.
Where a name gives a salt, the structure may show the parent alone.
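Further: flow cytometry read-out as median GFP intensity of gated cells, compounds added 30 min before Hh-conditioned or mock medium, mock-treated cells serving as unstimulated baseline.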

These molecules were tested on Drosophila S2 cl14 SmoIP sensor cells (assay: normalized SmoIP GFP fluorescence (untreated unstimulated = 0%, untreated Hh-stimulated = 100%); higher = more Smo activation sensor fluorescence). Conditions: stimulation: Hh conditioned medium (+Hh); compound concentration: 2 uM; 24 h.
`C[C@H](Nc1ncnc2nc[nH]c12)c1cc2cccc(Cl)c2c(=O)n1-c1ccccc1` was tested, and the “normalized SmoIP GFP fluorescence” value was 98%. With `O=C(Nc1ccccc1)N1CCN(c2nc(-c3ccccc3)ns2)CC1` the “normalized SmoIP GFP fluorescence” value was 104%. For `O=C(N/N=C/c1ccc(O)c(O)c1)c1cc2ccccc2cc1O` [dynasore], the “normalized SmoIP GFP fluorescence” value was 129%. `COc1cc(Nc2ncc3c(n2)-c2ccc(Cl)cc2C(c2c(F)cccc2OC)=NC3)ccc1C(=O)O` was tested, and the “normalized SmoIP GFP fluorescence” value was 89.5%. For `Cc1c(-c2ccccc2)oc2c(C(=O)OCCN3CCCCC3)cccc2c1=O` [flavoxate-hcl], the “normalized SmoIP GFP fluorescence” value was 106%. In the case of `CC(=O)O/N=C1\C(=O)N(Cc2cc(Cl)ccc2Cl)c2ccc(Cl)cc21`, the “normalized SmoIP GFP fluorescence” value is reported as 106%. `O=C(/C=C\n1cnc(-c2cc(C(F)(F)F)cc(C(F)(F)F)c2)n1)NNc1cnccn1` was tested, and the “normalized SmoIP GFP fluorescence” value was 109%. In the case of `N#Cc1c(O)c2c(-c3ccc(-c4ccccc4O)cc3)csc2[nH]c1=O`, the “normalized SmoIP GFP fluorescence” value is reported as 139%. `O=C(Nc1cccc(Cl)c1)Nc1ncc(CCNc2ncnc3ccsc23)s1` was tested, and the “normalized SmoIP GFP fluorescence” value was 127%. For `CC(C)c1noc(N2CCC(COc3ccc(-c4ccc(S(C)(=O)=O)cc4)nc3)CC2)n1`, the “normalized SmoIP GFP fluorescence” value was 110%. In the case of `N#Cc1ccc2[nH]c(O)c(-c3ccc(CN4CCOCC4)cn3)c2c1`, the “normalized SmoIP GFP fluorescence” value is reported as 108%. With `NC(=O)c1ccc(-c2nc(-c3ccccn3)c(-c3ccc4c(c3)OCO4)[nH]2)cc1` the “normalized SmoIP GFP fluorescence” value was 130%. With `COc1cc2c(cc1OC)CC(=O)N(CCCN(C)C[C@@H]1Cc3cc(OC)c(OC)cc31)CC2` [ivabradine-hcl-procoralan] the “normalized SmoIP GFP fluorescence” value was 111%. With `CC(C)C[C@H](NC(=O)[C@H](Cc1ccccc1)NC(=O)c1cnccn1)B(O)O` [Bortezomib] the “normalized SmoIP GFP fluorescence” value was 70.3%. With `NC1(c2ccc(-c3nc4ccn5c(=O)[nH]nc5c4cc3-c3ccccc3)cc2)CCC1` the “normalized SmoIP GFP fluorescence” value was 102%.
